This is an account of results in PubChem BioAssay (NCATS).

The structures appear in SMILES notation. Several values for one entry are separate records, joined by “and”; a condition that tells them apart may be missing. Identical values can stand only once. Inconclusive results are not listed. Activity calls are given as the source filed them. Unless noted, the call rests on the fitted dose curve; in most records, active means well fitted curve in the direction sought with a large enough effect; inconclusive means small, poorly fitted or top-dose-only effect, or another doubt; inactive means no such curve, though single readings can be large; an effect the other way counts as inactive or inconclusive.

Assay [1] can be described thus: qHTS assay for small molecule antagonists of the retinoid-related orphan receptor gamma (ROR-gamma) signaling pathway - cell viability counter screen (AID 720652; active means well fitted curve in the direction sought with a large enough effect in the repeat runs; an effect the other way counts as inactive or inconclusive;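 further: CHO reporter cells with doxycycline-induced ROR-gamma expression; compound exposure lasted 16 hr before ATP read; on the % scale 0 is the no-effect control and ±100 the full control effect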). Put shortly:
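Steps: seed CHO cells bearing TET-inducible ROR and ROR response element-luciferase; rest 5 hr at 37 C; add compound, then doxycycline; incubate 16 hr; add CellTiter-Glo and read luminescence as ATP-based viability.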

A short description of assay [2]: qHTS assay for small molecule agonists of the antioxidant response element (ARE) signaling pathway measured by Nrf2-dependant transcriptional activity - cell viability counter screen (AID 720653; active means well fitted curve in the direction sought with a large enough effect in the repeat runs; an effect the other way counts as inactive or inconclusive; further: on the % scale 0 is the no-effect control and ±100 the full control effect). As to conditions: ARE-bla HepG2 viability, CellTiter-Glo ATP luminescence, 16 h; stronger effect = lower value. The essentials: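 Cytotoxicity counter screen: intracellular ATP quantified by CellTiter-Glo luminescence in the same ARE-bla HepG2 plates, after 16 h compound exposure and a 2 h beta-lactamase substrate step.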

Assay [3] can be described thus: qHTS Assay for Identifying Gametocytocidal Compounds (AID 743244). Further: potency means the concentration at half of the fitted maximal effect.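 On max response: on the % scale 0 is the no-effect control and ±100 the full control effect; actives lower the fluorescent signal which means gametocytes are killed.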 Conditions: P. falciparum 3D7 stage III-V gametocytes, alamarBlue, 72 h; max response: stronger effect = lower value. The essentials: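 Stage III–V gametocytes of P. falciparum 3D7 were seeded at 20,000 cells/well onto pre-dispensed compounds. After 72 h, 37 °C, 5% CO2, alamarBlue was added for another 24 h.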
(In general: In qHTS, concentration-response curves come from the screen itself.)

The nature of assay [4]: qHTS assay for cell viability of the p53RE-bla HCT-116 cell line (AID 743292). Further: on the % scale 0 is the no-effect control and ±100 the full control effect; nearly all actives have a fitted effect of over 55% in size. The essentials: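 Quantitative high-throughput format: compounds in DMSO were pinned onto p53RE-bla HCT-116 cells (4,000/well) and incubated 16 h at 37 C. Total intracellular ATP, read by CellTiter-Glo luminescence, reflects viable cell number.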
For assay [5], the target named is T1, Hexokinase-4 (Homo sapiens) + Glucokinase regulatory protein (Homo sapiens) (UniProt P35557+Q14397). Kind of assay: qHTS assay for inhibitors of recombinant human GCK-GKRP interaction: Diaphorase-coupled assay (AID 743205). Put shortly: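 25 mM Hepes pH 7.6, 5 mM glucose, 0.4 mM ATP, 4 U/ml G6PDH; 10 nM each GST-GCK/FLAG-GKRP. Kinetic fluorescence read, 1/min × 30 min. Normalized: DMSO ± enzyme = max/min.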
T1 sequence (P35557 whole entry, looked up): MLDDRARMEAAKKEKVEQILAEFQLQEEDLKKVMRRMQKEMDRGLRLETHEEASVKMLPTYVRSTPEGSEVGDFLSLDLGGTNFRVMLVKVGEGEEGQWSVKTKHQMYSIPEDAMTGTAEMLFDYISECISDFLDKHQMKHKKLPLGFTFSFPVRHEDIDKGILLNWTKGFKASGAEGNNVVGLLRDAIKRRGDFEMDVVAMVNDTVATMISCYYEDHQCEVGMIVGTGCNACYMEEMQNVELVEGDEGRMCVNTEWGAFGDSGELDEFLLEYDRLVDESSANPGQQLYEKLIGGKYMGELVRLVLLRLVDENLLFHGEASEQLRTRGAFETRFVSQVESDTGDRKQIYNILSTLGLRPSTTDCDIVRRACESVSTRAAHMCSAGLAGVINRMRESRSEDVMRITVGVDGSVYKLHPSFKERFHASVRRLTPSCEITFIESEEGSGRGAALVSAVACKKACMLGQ
T1 sequence (Q14397 whole entry, looked up): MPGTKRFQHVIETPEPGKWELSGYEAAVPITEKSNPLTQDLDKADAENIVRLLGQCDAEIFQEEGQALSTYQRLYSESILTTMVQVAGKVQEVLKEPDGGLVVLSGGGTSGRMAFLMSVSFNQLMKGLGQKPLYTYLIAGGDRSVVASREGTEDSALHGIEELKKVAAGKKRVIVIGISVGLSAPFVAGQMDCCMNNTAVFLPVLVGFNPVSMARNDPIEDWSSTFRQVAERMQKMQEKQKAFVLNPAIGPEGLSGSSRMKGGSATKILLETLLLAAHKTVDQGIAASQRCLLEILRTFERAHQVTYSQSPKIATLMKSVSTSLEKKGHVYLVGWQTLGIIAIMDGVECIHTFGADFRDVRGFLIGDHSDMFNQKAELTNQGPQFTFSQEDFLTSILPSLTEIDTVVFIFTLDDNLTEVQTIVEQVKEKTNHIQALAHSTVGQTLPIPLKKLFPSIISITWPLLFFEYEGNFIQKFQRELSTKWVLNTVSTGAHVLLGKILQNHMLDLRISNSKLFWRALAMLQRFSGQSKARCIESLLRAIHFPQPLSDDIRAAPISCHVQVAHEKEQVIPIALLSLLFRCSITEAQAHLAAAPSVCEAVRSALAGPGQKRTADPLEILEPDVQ

For assay [6], the target named is T1, Hexokinase-4 (Homo sapiens) + Glucokinase regulatory protein (Homo sapiens). Kind of assay: qHTS assay for inhibitors of recombinant human GCK-GKRP interaction: ADP-Glo assay (AID 743206).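 Further: plate controls were DMSO plus enzyme for no effect and no enzyme for full effect.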 From the text:
Glucokinase (GCK) is a glucose sensor in hepatocytes and pancreatic beta-cells. Hepatic GCK is regulated by glucokinase regulatory protein (GKRP), which is predominantly localized to the liver. GKRP binds to GCK inhibiting its activity in the fasting state while in the presence of glucose the GKRP is displaced. There is an additional layer of regulation by fructose 1-phosphate and fructose 6-phosphate, which inhibit and enhance the GCK-GKRP interaction, respectively. GCK plays a role in glucose homeostasis and there is an interest in the development of strategies to activate GCK to lower blood glucose levels in type 2 diabetes. To date the majority of effort has focused on direct activation of GCK and the assays developed herein look to activate GCK by inhibiting its binding to GKRP. A compound that inhibits the interaction of GCK with GKRP could be important for the treatment of diabetes and can also be used as a tool compound to further elucidate GCK-GKRP biology. To that end, we have developed a sensitive HTS biochemical assay where in GCK activity is coupled to luciferase to interrogate the GCK-GKRP interaction. This assay was screened against a small compound library to look for modulators of activity.
2 uL of 15 nM GST-GCK and 15 nM FLAG-GKRP proteins with 2 uM S6P (columns 1-2, 4-48; Millipore, Billerica, MA) are dispensed into Greiner, white solid-bottom 1536-well assay plates; columns 3 receive buffer without GCK as a control for maximum inhibition. Compounds (23 nL) are then transferred via Kalypsys pin tool equipped with 1536-pin array (10 nL slotted pins, V&P Scientific, San Diego, CA). The library compounds are in columns 5-48 and columns 1-4 serve as controls with DMSO in columns 1 and 3 and 26 mM 1:1.5 fold serial of gluckokinase activator (GKA-EMD) in column 2 and 26 mM of the glucokinase activator (GKA-EMD) in column 4. Following addition of compound, 1 uL of ATP […] is added, and the plate is incubated for 60 minutes at room temperature. The amount of ADP is then quantified by the ADP-Glo Kit (Promega, Madison, WI). First, 2 uL of the first kit reagent is added, and the reaction is incubated for 45 minutes; then, 4 uL of the second kit reagent are added and the reaction is incubated for 30 minutes at which time the luminescence is read on a Viewlux plate reader (Perkin-Elmer, Waltham, MA). The final concentration of reagents in the reaction are 0.4 mM ATP, 25 mM Hepes pH 7.6, 25 mM KCl, 2 mM MgCl2, 1 mM DTT, 0.025% BSA, 0.01% Tween 20, 5 mM glucose. Data are normalized to DMSO-treated control columns with (maximum signal) and without (minimum signal) enzyme.

For assay [7] the target is unchanged. Kind of assay: qHTS assay for inhibitors of recombinant human GCK-GKRP interaction: HTRF assay (AID 743207).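 Further: 0% = DMSO with GCK present and -100% = DMSO wells lacking GCK.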 Put shortly: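 5 nM GST-GCK + 5 nM FLAG-GKRP + 2 uM S6P, pH 7.1 buffer (25 mM Hepes, 2 mM MgCl2, 25 mM KCl, 1 mM DTT, Tween/BSA); pin-transferred cpd; anti-FLAG XL665/anti-GST K; 60 min RT; HTRF.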
Assay [8] in a line: qHTS assay for cell viability of HEK293 cells (AID 743288). Further: nearly all actives have a fitted effect of over 50% in size. Further: potency means the concentration at half of the fitted maximal effect. On max response: on the % scale 0 is the no-effect control and ±100 the full control effect. As to conditions: ATP luminescence (CellTiter-Glo), 18 h; max response: stronger effect = lower value. Put shortly: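 Viable-cell counts were inferred from luciferase-based ATP content in HEK293 cells seeded at 2,000/well, pre-incubated ≥5 h, then dosed with DMSO-solubilised compounds for 18 h at 37 C.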
A short description of assay [9]: qHTS profiling for inhibitors of Plasmodium falciparum (3D7) proliferation (AID 743322; call rule not given here;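 further: infected erythrocytes exposed to compound for 72 h before lysis; 100% = DMSO vehicle wells and 0% = 0.29 µM artemisinin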). As to conditions: P. falciparum 3D7 proliferation; at 28.7 µM (top of the series). An excerpt:
Plasmodium falciparum is a virulent malarial parasite that kills 1-2 million people worldwide each year. Transmitted by mosquitoes, the sporozoite form of the parasite enters the blood stream to infect hepatocytes, where they become merozoites that infect red blood cells (erythrocytes). Within erythrocytes, merozoites begin a […] cycle of growth and division, after which the parasite is released to infect new red blood cells. Gametocytes, which form within erythrocytes as well, circulate in the bloodstream and are ingested by the mosquito, thereby completing the life cycle. To profile malarial isolates for differential chemical responses and to identify inhibitors of malarial growth, an assay that measures P. falciparum growth and replication within erythrocytes was employed. […] Because mature erythrocytes lack DNA, only Plasmodium-derived DNA is detected.
The SYBR Green viability assay was adapted from a method described previously (Plouffe et al., 2008). […] The following morning, fluorescence intensity at 485(14) nm excitation and 535(25) nm emission wavelengths was measured on an EnVision (Perkin Elmer) plate reader. Plate reads were normalized relative to the control inhibitor (0.29 uM artemisinin) and vehicle (DMSO) wells present on each plate and then corrected by an algorithm using vehicle-only control plates at the beginning and end of the compound plate stack.

Assay [10] is described as follows: qHTS profiling for inhibitors of Plasmodium falciparum (DD2) proliferation (AID 743323; call rule not given here). As to conditions: lower = more inhibition; at 28.7 µM (top of the series). Put shortly: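 P. falciparum Dd2-infected erythrocytes (0.3% parasitemia, 2.5% hematocrit) exposed 72 h at 37 C, 5% CO2. Lysis with SYBR Green, overnight at room temperature, fluorescence 485/535 nm; normalized to 0.29 uM artemisinin and DMSO.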

Consider `CC[n+]1c(-c2ccccc2)c2cc(N)ccc2c2ccc(N)cc21`, for which the Potency result in assay [1] was “inactive”. The max response in [2] is -16.8% (inactive). In assay [3], the Potency was 1.41 µM (active) and 6.31 µM (active). Further, in [4], the outcome was inactive.

On to `CN1C(=O)CN=C(c2ccccc2)c2cc([N+](=O)[O-])ccc21`, for which the max response in assay [3] is 4.86% (inactive).

Consider `NC(=O)CN1CCCC1=O`, for which the outcome in [5], in [6] and in assay [7] was inactive. The max response in [3] was 0.359% (inactive) and -8.59% (inactive).

In the case of `COCC(=O)N(c1c(C)cccc1C)C(C)C(=O)OC` (configuration not stated), the max response in assay [2] was -4.71% (inactive); in assay [3], -6.72% (inactive); in assay [8] it was -7.89% (inactive). Moreover, the outcome in assay [4] was inactive.

As for `COP(=O)(OC)OC=C(Cl)Cl`, the Potency result in [1] is “inactive”. Also, the max response in assay [2] was -9.52% (inactive) [middle of 4 runs]; in [3] it was -6.93% (inactive); in assay [8], -9.07% (inactive) [middle of 4 runs]. Besides, in assay [4], the outcome was inactive.

Regarding `O=C(O)c1nn(Cc2ccc(Cl)cc2Cl)c2ccccc12`, the result in assay [5], in assay [6] and in [7] was inactive. In assay [3], the max response is -7.97% (inactive) and 31% (inactive). Also, in assay [9], the remaining parasite growth % (stronger effect = lower value) amounted to 86.6%. Moreover, the activity, percent of control in assay [10] is 60.1%.

Regarding `COC(=O)C1=CCCN(C)C1`, the result in assay [5], in assay [6] and in [7] was inactive. The max response in assay [3] was 7.57% (inactive) and 6.37% (inactive).

In the case of `Oc1c(Br)cc(Br)cc1Br`, the Potency result in assay [1] is “inactive”. Further, the max response is -5.17% (inactive) and -2.6% (inactive) in assay [2]; -0.35% (inactive) in assay [3]; -15.1% (inactive) and -2.12% (inactive) in [8]. Besides, in assay [4], the outcome was inactive.

In the case of `COP(=S)(OC)Oc1ccc(Sc2ccc(OP(=S)(OC)OC)cc2)cc1`, the values for the max response in assay [2], in [3] and in [8] were -17.2% (inactive), 1.05% (inactive) and -12.2% (inactive), respectively. In addition, the call in assay [4] was inactive.

With `CCOC(=O)Nc1ccc(NCc2ccc(F)cc2)nc1N`, in [5], the outcome was inactive. Besides, the Potency in [3] is 3.55 µM (active).

As to `O=C(NC(=O)c1c(F)cccc1F)Nc1cc(Cl)c(OC(F)(F)C(F)C(F)(F)F)cc1Cl` (configuration not stated), the max response in [2] is -21.7% (inactive); in [3] it was 13.1% (inactive); in [8], -27.8% (inactive). Further, the compound was classed as inactive in assay [4].

Consider `C=CCOC(Cn1ccnc1)c1ccc(Cl)cc1Cl` (configuration not stated), for which the max response in [2] was -15.2% (inactive) and -7.32% (inactive); in [8], -18.6% (inactive) and -17% (inactive). Besides, the compound was called inactive in assay [4].

For `C[C@@H]1C[C@@H]([C@H](O)CC2CC(=O)NC(=O)C2)C(=O)[C@@H](C)C1`, the Potency entry in assay [1] is “inactive”. The max response in [2] was 15.1% (inactive) and 0.954% (inactive) and 3.58% (inactive). For the same compound, the Potency was 2.82 µM (active) in assay [3] and 126 nM (active) in [8]. For the same compound, in assay [4], the compound was called inactive. The remaining parasite growth % (stronger effect = lower value) in assay [9] was -0.0842%. The compound also gave an activity, percent of control in assay [10] of 0.342%.

`C[C@H]1C(=O)O[C@@H]2CCN3CC=C(COC(=O)[C@](C)(O)[C@]1(C)O)[C@H]23`: the max response was -1.85% (inactive) in assay [2], 14.3% (inactive) in [3] and -3.57% (inactive) in assay [8]. Further, the result in assay [4] was inactive.
